Reference: PubChem BioAssay AID1259343 (VanderVen Lab, College of Veterinary Medicine, Cornell …, 2017)
Screen size: about 6,200 compounds; about 2,900 (47%) were called active. The set was probably picked from earlier hits. The list shows a part of the results. A number with no mark means an inactive call. Rule as the data show it: active = inhibition above about 50%; inactive = the rest.

Test: Mycobacterium tuberculosis growth inhibition, primary screen (AID 1259343)
Conditions: inhibition: at 10 µM, stronger effect = higher value; outcome: 10 uM

Structure (SMILES)	inhibition
CN1CC(=O)N(CCCC(=O)Nc2ccc(OCc3ccccc3)cc2)C1=O	93.5% (active)
CN(C1CCCCC1)S(=O)(=O)N1CCc2ccccc21	98.1% (active)
O=C(c1ccc(Cl)s1)N1CCCC(Nc2ccc3c(c2)OCO3)C1 (centres undefined)	44.6%
CC(C)CNC(=O)C(=O)NCCCc1ccc(N(C)C)cc1	33%
O=C(O)c1cnc(/C=C/c2cnn(-c3ccc(Cl)cc3)c2)s1	62.2% (active)
COc1cc(NC(=O)c2ccc3c(c2)NC(=O)C(C)S3)cc(OC)c1 (centres undefined)	31.5%
CC(C)=CCCC(C)=CC=NNc1ccc([N+](=O)[O-])cc1	62% (active)
Cc1ccc(CNC(=O)c2c[nH]c3c(c(C)nn3-c3ccccc3)c2=O)cc1	49.8%
CNC(=O)c1ccc(-c2cccc(-n3cccn3)c2)s1	91.2% (active)
O=C(Nc1ccnn1C1CCCCC1)c1c(O)cc(F)cc1F	29.4%
CCN=c1scc(-c2ccc(C)c(C)c2)n1N=Cc1cccnc1	-8.38%
Cc1ccc(S(=O)(=O)NC(c2cccs2)C2CC2)cc1C (centres undefined)	37.1%
CCOC(=O)C1CCCN(c2oc(-c3ccc(Cl)cc3)nc2C#N)C1 (centres undefined)	12.5%
CCOC(=O)c1c(C)c(C(=O)NCCC(C)C)c(C)n1Cc1ccccc1	56.4% (active)
COC(=O)CN1C(c2ccc(OC)cc2)=Nc2ccc(Br)cc2C1c1ccccc1 (centres undefined)	29.4%
CC(C)OCCCNC(=O)Cc1cc(-c2cc3ccccc3o2)on1	90.9% (active)
c1cc(NC2CCCCCC2)c2cccnc2c1	9.23%
COc1cc(NC(=O)c2ccc(Cl)s2)cc(OC)c1	3.54%
CCOc1ccc(NC(=O)C(C)Sc2nc(N)cc(N)n2)cc1 (centres undefined)	86% (active)
CCNC(=O)Cc1csc(SCc2ccc(C)cc2)n1	72.3% (active)
COc1cc(NC(=O)c2ccc(CN3CC=CC3)cc2)cc(OC)c1	36.1%
COc1ccc(OCCCOc2ccc(Cl)cc2Cl)cc1	27.8%

Structure (SMILES)	inhibition
CC(NC(=O)C1=NNC(=O)CC1)C12CC3CC(CC(C3)C1)C2 (centres undefined)	68% (active)
N#Cc1ccc(NS(=O)(=O)c2ccc(F)cc2)cc1	77.8% (active)
C=CCN=c1scc(-c2ccc(Br)cc2)n1N=Cc1cccnc1	-5.61%
O=c1c(Cl)c(Nc2ccc3c(c2)CCC3)cnn1-c1ccccc1	21.7%
CCc1ccc(NCC(=O)Nc2ccc(I)cc2C)cc1	53.6% (active)
O=c1cc(-c2c(F)c(F)c(F)c(F)c2F)oc2c(F)c(F)c(F)c(F)c12	100% (active)
COc1ccc(OCc2cc(C(=O)N(C)CC3CCCCO3)no2)c(Cl)c1 (centres undefined)	inactive
CC(Nc1nccc(C(F)(F)F)n1)c1ccc(C#N)cc1 (centres undefined)	22.5%
O=C(Nc1ncc(Cc2ccc(Cl)cc2)s1)c1cccs1	53.4% (active)
CCOC(=O)C(=O)N1CCC(CCc2ccccc2)CC1	90.7% (active)
O=C1CCc2c(OCc3ncc(-c4cccc(Cl)c4)o3)cccc21	39.9%
FC(F)(F)c1ccc(Nc2cnn(Cc3ccccc3)c2)nc1	58.1% (active)
Cc1ccc(O)c(C(=O)N(C)Cc2ccccc2C(F)(F)F)c1	14.5%
Cc1cc(NS(=O)(=O)c2cc(Cl)ccc2Cl)no1	43.7%
Cc1ccc(C)c(Oc2cc(-n3ncc(Cl)c(Cl)c3=O)nc(C)n2)c1	101% (active)
OCCN(C=NC1=NN(c2cccc(C(F)(F)F)c2)CC1)CCO	83.2% (active)
O=S(=O)(/C=C/C=C/Sc1ccccc1)c1ccccc1	90.4% (active)
C(=Nc1ccc(C23CC4CC(CC(C4)C2)C3)cc1)c1cccnc1	7.01%
C=CCn1c(COc2ccc3ccccc3c2)nc2ccccc21	26.8%
O=c1c(Cl)cc(C(F)(F)F)cn1Cc1coc(-c2cccs2)n1	25.7%
Cc1ccccc1-c1cnnc(N2CCCC(COc3ccccc3F)C2)n1 (centres undefined)	-23.4%
Cc1cc(CN2CCN(c3c(Br)cnc4nc(-c5ccc(N6CCN(C)CC6)cc5)[nH]c34)CC2)no1	23.4%

Structure (SMILES)	inhibition
OCC1CCCN(c2ncnc3sc4c(c23)CCCC4)C1 (centres undefined)	20.6%
O=C(c1ccc(C(F)(F)F)c(F)c1)N1CCC(Cc2ccc(-n3cccc3)cc2)CC1	63.9% (active)
CN(C)c1ccc(C=Cc2ccc3c4ccccc4ccc3[n+]2-c2ccccc2)cc1	-1.83%
Cc1c(C(=O)NCc2ccccc2C(F)(F)F)sc(=O)n1Cc1ccccc1F	21%
O=C(Nc1ncc(Cc2ccccc2Cl)s1)c1cnccn1	92.8% (active)
COC(F)(C(=O)Nc1ccc(C)c(Br)c1)C(F)(F)F (centres undefined)	56.7% (active)
O=C(Nc1ccc(Oc2ccccc2F)cc1)C1CCN(C(=O)C2=CCCC2)CC1	90.8% (active)
Cc1cc(-c2nc3c(C)cccc3o2)ccc1NC(=O)C(C)C	58.5% (active)
CCCc1nc(N2CCNCC2)c2c(C)nn(-c3ccc(F)cc3)c2n1	42%
c1ccc(-c2noc3nc(OCc4ccccn4)ccc23)cc1	50.7% (active)
O=C(COCC(F)(F)F)Nc1ccc2c(c1)C(=O)CCC2	81.5% (active)
CC(C)=NNc1nc(Cl)c(C#N)c(Cl)c1Cl	102% (active)
O=[N+]([O-])c1cccc(-c2n[nH]c(=S)o2)c1	91.4% (active)
NC(=O)c1cc(Cl)ccc1OCc1ccccc1Br	1.54%
O=C(O)C1Nc2ccc(Br)cc2C2C=CCC12 (centres undefined)	84.2% (active)
COC(=O)C[C@H]1C2(C)CC34OC5(C)O[C@@]6([C@H](OC)C(OC(=O)C(C)C)[C@]7(C)C(/C(=C(/OC)C(C)C)C(=O)O[C@H]7c7ccoc7)[C@@]6(O5)[C@H](OC)[C@@]3(OC)C2OC(C)=O)[C@]14C (some centres undefined)	37.5%
C=CCc1c(C)nc2c(-c3ccccc3)cnn2c1NCCN(C)C	inactive
CCCCN(C)C(=O)c1ccc(Nc2nc(C(N)COCc3ccccc3)cs2)nc1 (centres undefined)	64.2% (active)
Nc1cc(Cl)ccc1Oc1ccc(Cl)cc1	-29.7%
O=C(CCn1cncn1)Nc1ccc2c(c1)CCC2	87.1% (active)
